Calls of active or inactive are those of the source. Unless noted, how the calls were made is not given here.

The nature of assay [1]: reduced mouse 2C T cell binding to pMHC/ICAM-1 vesicles – MLPCN validation set, flow cytometry, LFA-1/ICAM-1 modulator project, pilot screen (AID 2523;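 active means response below a set limit, under 55% cells CD8-positive and vesicle-bound, and CD8 cells' 90th-percentile brightness under 279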;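 on vesicle binding response: mean PE anti-B7-1 fluorescence of CD8+ cells relative to row control; 100% = QL9-loaded vesicles with DMSO vehicle in the same plate row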). Conditions: 2C mouse CD8+ T cells, at 7 µM, stronger effect = lower value; double positive events: measured here: CD8+/vesicle+ event percentage. In general terms: In flow cytometry, cells or beads pass a laser one at a time.
The target in assay [2] is Integrin beta-1 (Homo sapiens) + Integrin alpha-4 (Homo sapiens) (UniProt P13612+P05556). The experiment in a line: alpha4beta1 integrin LIBS antibody binding reduction – U937 cells, HUTS-21 mAb, flow cytometry, validation set, VLA-4 allosteric modulator project, pilot screen (AID 2674;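 active means inhibition above 50%, about 3 SD of the validation set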;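 further: antibody binding induced by the VLA-4 ligand LDV present at three times its Kd; 0% = LDV ligand with antibody and no compound and 100% = antibody without LDV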). Conditions: HUTS-21 LIBS mAb binding, at 6.7 µM, stronger effect = higher value.
The nature of assay [3]: calorie-restriction mimetic ROS inhibitors, yeast – validation compound set, pilot screen (AID 2706;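 active means superoxide response below 65% of plate, a cut near 3 SD across the whole screen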;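 further: yeast exposed to compound for one week at 30 degrees C before staining; 100% = mean of all compound wells on the same plate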). Conditions: S. cerevisiae aging, superoxide DHE fluorescence; at 10 µM; stronger effect = lower value.
The target in assay [4] is Beta-adrenergic receptor kinase 1 (Homo sapiens) (UniProt P25098). The experiment in a line: GRK2 binders displacing RNA aptamer, biochemical, validation, human GRK2, bead flow cytometry (AID 488806;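 active means aptamer binding inhibition above 30%, about 3 SD of noise from non-fluorescent compounds; inactive means inhibition at or below 30%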). Conditions: bead-bound GRK2, FAM-aptamer displacement, at 10 µM, stronger effect = higher value.
Assay [5] has as its target Beta-2 adrenergic receptor (Homo sapiens) (UniProt P07550). In words: agonist-induced loss of surface beta2AR – cell-based, FAP fluorogen, flow cytometry, validation set, pilot screen (AID 504459;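 active means percent response above 42, roughly 3 SD of non-fluorescent test compounds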;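 further: agonist-driven loss of surface beta2AR via internalization measured by FAP dye flow cytometry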). Conditions: Am2.2-beta2AR cells, at 10 µM, stronger effect = higher value.
The target in assay [6] is AP-2 complex subunit beta (Homo sapiens) (UniProt P63010). In words: beta-arrestin/AP2 interaction blockers – biochemical, validation set, GST-AP2 beads, flow cytometry, pilot screen (AID 504541;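 active means inhibition above 54%, about 3 SD of non-fluorescent compounds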;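 further: AP2 carries R879A mutation and is captured from E. coli lysate; bead-bound FITC arrestin peptide fluorescence measuring arrestin peptide binding to AP2; 0% = DMSO wells and 100% = excess unlabeled arrestin peptide control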). Conditions: FITC arrestin peptide, at 10 µM, stronger effect = higher value.
Assay [7] can be described thus: cytosolic pH regulators acting via V-ATPase – S. cerevisiae, pHLuorin, HTS validation (AID 504600; in the data active means response above about 15%;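 further: plate controls were DMSO for no effect and reference compound for full effect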). Conditions: V-ATPase proton transport, at 10 µM, stronger effect = higher value.
Assay [8] has as its system anti-desmoglein-3 scFv antibody binding to human DSG3. The experiment in a line: blockers of pathogenic pemphigus antibody–desmoglein-3 binding – biochemical, validation compound set, bead-based, flow cytometry, pilot screen (AID 588368;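 active means binding below the plate cutoff, the plate median minus 3 SD, with a reading above zero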;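 further: signal is the median channel fluorescence of bead-bound GFP antibody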). Conditions: Protein G beads, DSG3-Fc, scFv-GFP binding, at 10 µM, stronger effect = lower value.
For assay [9], the system named is Botulinum neurotoxin type F light chain protease (Clostridium botulinum). In words: Clostridium botulinum type F light chain protease inhibitors, microsphere substrate cleavage, validation (AID 588459). Conditions: multiplex microsphere protease substrate cleavage assay, flow cytometry; at 10 µM; stronger effect = higher value.
The target of assay [10] is Botulinum neurotoxin type A (Clostridium botulinum) (UniProt P0DPI0). In words: BoNT/A light chain protease inhibitors, biochemical, multiplex microsphere flow cytometry, validation set (AID 588460). Conditions: at 10 µM, stronger effect = higher value.
Assay [11] deals with Lethal factor (Bacillus anthracis) (UniProt P15917). The experiment in a line: Bacillus anthracis lethal factor inhibition, microsphere flow cytometry protease assay, validation at 10 µM (AID 588461). Conditions: multiplex microsphere protease cleavage assay, stronger effect = higher value.
Assay [12] can be described thus: Nile Red efflux blockade in pump-expressing yeast – validation compound set, multiplex, phenotypic, pilot screen (AID 588506;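 active means efflux inhibition above 0.42, the validation set average plus 4 SD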;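 further: Nile Red retained in cells so higher fluorescence means more efflux inhibition; 0 = negative control wells and 1 = enniatin B 25 µM full block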). Conditions: S. cerevisiae pump-expressing triplex, Nile Red efflux flow cytometry; at 10 µM; stronger effect = higher value.
Assay [13] deals with ATP-binding cassette sub-family B member 6 (Homo sapiens) (UniProt Q9NP58). The experiment in a line: blockers of ABCB6-driven porphyrin uptake – K562-ABCB6 cells, flow cytometry, validation set, pilot screen (AID 588550;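 active means inhibition above the screen-wide mean plus 3 SD, about 51%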;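 further: 0% = DMSO wells and 100% = benzethonium chloride 70 µM positive control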). Conditions: K562-ABCB6 porphyrin accumulation, 1 h, at 10 µM, stronger effect = higher value.
The nature of assay [14]: AML differentiation inducers, ER-HoxA9 marrow cells – cell-based, GFP/MAC1 double positive, flow cytometry, validation set, primary screen (AID 588685;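 active means differentiation response of at least 50%, scaled between solvent and reference control, from cells with both markers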;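 further: compound exposure lasts four days before antibody staining and flow analysis; 0% = DMSO wells and 100% = 5 µM fulvestrant positive control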). Conditions: stronger effect = higher value.
A short description of assay [15]: hit retest on RPL19A-GFP reporter strain – cell-based, S. cerevisiae, flow cytometry, cherry picks, mother/daughter gates, confirmation (AID 2270;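 active means GFP response below 50% of the DMSO control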). Conditions: 3 h, at 10 µM, stronger effect = lower value, 100 = same GFP as DMSO wells.
Assay [16] can be described thus: yeast TOR pathway reporter LAP4-GFP change – cell-based, cherry picks, flow cytometry, mother/daughter gates, confirmation (AID 2271;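 active means GFP response above 150% of the DMSO control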;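 further: ratio of sample to DMSO plate mean so 100% equals DMSO level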). Conditions: S. cerevisiae LAP4-GFP strain, 3 h, at 10 µM, stronger effect = higher value.
Assay [17] can be described thus: TOR pathway reporter MEP2-GFP, retest of hits – S. cerevisiae, flow cytometry GFP, cherry picks, confirmation (AID 2272;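 active means GFP response above 150% of the DMSO control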;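 further: ratio of well signal to plate DMSO mean so 100% equals DMSO level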). Conditions: S. cerevisiae MEP2-GFP strain, 3 h, at 10 µM, stronger effect = higher value.
Assay [18] is described as follows: yeast AGP1-GFP fluorescence change, single-dose – cell-based, flow cytometry, S. cerevisiae, cherry picks, confirmation (AID 2273;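 active means GFP response above 150% of the DMSO level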;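 further: median GFP channel fluorescence over the whole cell population gate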). Conditions: S. cerevisiae AGP1-GFP strain, 3 h, at 10 µM.
Assay [19] in a line: TOR pathway CIT2 reporter hit retest – S. cerevisiae, GFP fusion, cherry picks, mother/daughter gates, confirmation (AID 2274;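 active means GFP response above 150% of the DMSO level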). Conditions: S. cerevisiae CIT2-GFP strain, flow cytometry, 3 h, at 10 µM, stronger effect = higher value.
[20] abbreviates: measured here: daughter cell gate.
The mark [21] stands for this setting: measured here: mother cell gate.

With `CC/C(=C\C=C\[C@@H]1C=C[C@@H]2CCC[C@H]2[C@@H]1C(=O)c1ccc[nH]1)[C@@H]1O[C@@H]([C@@H](C)C(=O)O)CC[C@@H]1C`, the double positive events in assay [1] was 60.2%. Besides, in [1], the vesicle binding response is 275% (inactive). For the same compound, the inhibition was -7.08% (inactive) in assay [2]; 0.83% (inactive) in assay [6]; 1.9% (inactive) in assay [9]; 0.5% (inactive) in assay [10]; -4.4% (inactive) in assay [11]; -1% (inactive) in [13]. Moreover, in [3], the superoxide response (% of plate) is 94% (inactive). For the same compound, the aptamer binding inhibition in [4] was 2% (inactive). For the same compound, the figures for the response in assay [5] and in assay [7] were 9.7% (inactive) and -0.4% (inactive), respectively. For the same compound, the binding (% of control) in [8] is 107% (inactive). Moreover, the efflux inhibition (fraction of control) in [12] was 0 (inactive). In addition, in assay [14], the differentiation response was -4% (inactive).
As for `CCC(C)N1C(=O)/C(=C\c2cnc(N(C)C)nc2)C(=O)NC1=S` (stereo not drawn), the GFP response vs DMSO was 104% (inactive) in assay [15], 98.4% in assay [15] (setting [20]), 93.8% in assay [15] (setting [21]) and 104% (inactive) in assay [17]. The GFP response relative to DMSO in [16] was 97.4% (inactive). The GFP response, % of DMSO in assay [18] was 97.2% (inactive); in assay [19], 106% (inactive); in assay [19] (setting [20]), 114%; in assay [19] (setting [21]) it was 90.2%.
Take `O=C(O)c1ccc(N2C(=O)/C(=C\c3ccccc3)N=C2c2ccccc2)cc1`: the inhibition in assay [9] is 1% (inactive); in assay [10], -1.6% (inactive); in [11], 4.4% (inactive).
With `O=C(CCN1CCC(c2ccccc2)C1)c1ccc2c(c1)OCCO2` (stereo not drawn), the figures for the inhibition in [9], in [10] and in assay [11] were 4.6% (inactive), -0.2% (inactive) and -1.8% (inactive), respectively.
Turning to `C=CCn1c(SCC(=O)NC2CCCCC2)nc2ccccc2c1=O`, the values for the inhibition in [9], in [10] and in assay [11] were -0.1% (inactive), -1.1% (inactive) and -3.5% (inactive), respectively.
In the case of `O=C1C(Cc2ccccc2)NC(=S)N1c1ccccc1` (stereo not drawn), the inhibition in assay [9] is 3.8% (inactive); in assay [10], 0.9% (inactive); in [11], -7.8% (inactive).
As to `CCOC(=O)/C=C1\NC(C)(C)Cc2cc(OC)c(OC)cc21`, the inhibition in [9] is 0.2% (inactive); in assay [10], -0.4% (inactive); in assay [11], -2.8% (inactive).
For `CN1C2CCC1CC(OC(c1ccccc1)c1ccccc1)C2` (stereo not drawn), in that order: 2.3% (inactive), 0.7% (inactive) and 1.9% (inactive).
For `COc1ccc(C(=O)Nc2ncc3c(n2)CC(C)CC3=O)cc1` (stereo not drawn), the inhibition in [9] was -1.5% (inactive); in [10], -0.9% (inactive); in assay [11], -4.5% (inactive).
In the case of `CC(=O)OCC1OC(n2ccc(=O)[nH]c2=O)C(O)C1O` (stereo not drawn), the inhibition was -0.4% (inactive) in [9], 0.5% (inactive) in assay [10] and -5.3% (inactive) in assay [11].
Regarding `COc1ccc(CCNC(=O)c2ccc(Cl)cc2)cc1OC`, the inhibition in assay [9] was 0.6% (inactive); in [10] it was -1.4% (inactive); in assay [11], -4.6% (inactive).
On to `Cc1ccc2nc(C)c3c(c2c1)OC(C(C)(Cl)Br)C3` (stereo not drawn), for which the inhibition in [9] is -0.4% (inactive); in assay [10] it was -0.5% (inactive); in assay [11] it was 3.2% (inactive).
`O=C(NCc1ccco1)/C(=C\C=C\c1ccccc1)NC(=O)c1ccccc1Br`: the inhibition in [9] was -0.5% (inactive); in assay [10], 0% (inactive); in assay [11], 1.6% (inactive).
For the compound `COc1ccc(C2OC(=O)Cc3cc(OC)c(OC)cc32)cc1` (stereo not drawn), the inhibition in assay [9] was 3.2% (inactive); in [10], 0.8% (inactive); in [11], 2.9% (inactive).
The corresponding values for `CC(C)C12CN3CC(C(C)C)(CN(C1)C3c1ccccc1O)C2=O` (stereo not drawn) are 4.7% (inactive), 1.2% (inactive) and -5.3% (inactive).
For `CCN1C(=O)C(CC(=O)Nc2ccc(F)cc2)N(Cc2ccc3c(c2)OCO3)C1=S` (stereo not drawn), in that order: -1.3% (inactive), -0.3% (inactive) and -6.1% (inactive).
For `O=C(Nc1cccc(Cl)c1)N1CCN2C(=O)c3ccccc3C12c1ccccc1` (stereo not drawn), the inhibition is -3.9% (inactive) in assay [9], -0.1% (inactive) in [10] and -4.4% (inactive) in assay [11].
For `Cc1oc2ccc(OC(=O)c3cccs3)cc2c1C(=O)OC(C)C`, the inhibition in assay [9] is -0.1% (inactive); in [10] it was -1.1% (inactive); in assay [11] it was 3.1% (inactive).
In the case of `CCOc1ccc2nc(NC(=O)NC3CCCCC3)sc2c1`, the values for the inhibition in assay [9], in assay [10] and in [11] were 0% (inactive), -1.5% (inactive) and -3.9% (inactive), respectively.
The corresponding values for `O=C(Cc1ccccc1)NNC(=O)Cc1ccccc1` are 0.3% (inactive), 1.7% (inactive) and -1.2% (inactive).
On to `COc1ccc2[nH]cc(CCNC(=O)C3CCCNC3=O)c2c1` (stereo not drawn), for which the inhibition in [9] was -3.2% (inactive); in assay [10] it was -1.5% (inactive); in assay [11], -5.3% (inactive).
For `S=C(c1ccc2c(c1)OCO2)N1CCCCC1`, in that order: 1.1% (inactive), -1.6% (inactive) and -0.2% (inactive).
Consider `COc1ccc2c(c1O)Cc1ccccc1C2=O`, for which the results for the inhibition in [9], in assay [10] and in [11] were 0% (inactive), -0.7% (inactive) and -3.9% (inactive), respectively.
Turning to `C/C(NC(=O)c1cccs1)=C1\C(=O)C[C@@H]2[C@H]1C2(C)C`, the values for the inhibition in [9], in assay [10] and in [11] were 3% (inactive), 0.5% (inactive) and 3.4% (inactive), respectively.
As for `COc1cc2cc(C(=O)O)[nH]c2c(OC)c1OC`, the inhibition was 0.5% (inactive) in [9], -0.4% (inactive) in assay [10] and -3.8% (inactive) in assay [11].
The corresponding values for `COc1ccc(S(=O)(=O)NCc2ccco2)c2ccccc12` are 4.7% (inactive), 0.4% (inactive) and 1% (inactive).
In the case of `O=C1c2ccccc2C(=O)C1c1ccccc1`, the inhibition was -2.6% (inactive) in assay [9], 0.2% (inactive) in assay [10] and 9.8% (inactive) in [11].
For `Cc1ccccc1NC(=O)c1c(C)cc(=O)oc1C`, in that order: -0.8% (inactive), -0.1% (inactive) and 1.7% (inactive).
On to `Cc1cc(-c2nn(-c3ccccc3F)cc2CN2CCC(O)CC2)c(C)s1`, for which the values for the inhibition in assay [9], in assay [10] and in assay [11] were -1.7% (inactive), 0.2% (inactive) and -1.4% (inactive), respectively.
The corresponding values for `CCC(=O)Oc1ccc(/C(CC)=C(\CC)c2ccc(OC(=O)CC)cc2)cc1` are -2% (inactive), 0.1% (inactive) and -0.2% (inactive).
The corresponding values for `CCOC(=O)c1c(C)oc2c1C(=O)c1ccccc1C2=O` are 3.1% (inactive), 1.4% (inactive) and -9.3% (inactive).
Turning to `COC(=O)c1ccc(NC(=O)C23CCC(C)(C(=O)O2)C3(C)C)cc1` (stereo not drawn), the inhibition in assay [9] was 0.4% (inactive); in assay [10], -1.5% (inactive); in assay [11], 2.4% (inactive).
For `O=c1[nH]cnc2[nH]ncc12`, the inhibition in [9] was 4.1% (inactive); in [10], 0.8% (inactive); in assay [11], -1.1% (inactive).
Consider `CC1(C)Cc2ccccc2-c2n[nH]c(=S)n21`, for which the inhibition in assay [9] is -0.3% (inactive); in assay [10], 0.5% (inactive); in assay [11], 1.7% (inactive).
For `C#CCN(C)CCCOc1ccc(Cl)cc1Cl`, the figures for the inhibition in assay [9], in assay [10] and in assay [11] were 1.1% (inactive), -1.4% (inactive) and -10.6% (inactive), respectively.

The term inhibition denotes the drop in the measured response relative to a control, in per cent.
